Data from PubChem BioAssay (NCATS).
Where “and” joins values, the source holds several entries; their conditions need not be identical. Equal values may be shown once. Records with an inconclusive call do not appear. A call without a number means that no potency is given here. Unmarked numbers belong to inactive results. Calls of active or inactive are those of the source. The call rests on the fitted dose curve; in most records, active means well fitted curve in the direction sought with a large enough effect; inconclusive means small, poorly fitted or top-dose-only effect, or another doubt; inactive means no such curve, though single readings can be large; an effect the other way counts as inactive or inconclusive.

Columns and labels:
[1] = P-glycoprotein substrates identified in KB-3-1 adenocarcinoma cell line, qHTS therapeutic library screen (AID 1346986); further: nearly all actives have a fitted effect of over 60% in size;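 further: potency is for cytotoxicity meaning loss of cell viability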
Method in brief: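 Resistance attributable to P-gp was assessed by comparing AC50 in KB-8-5-11 with parental KB-3-1 and by tariquidar reversal. Cells were exposed 72 h and viability read by CellTiter-Glo.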

[2] = P-glycoprotein substrates identified in KB-8-5-11 adenocarcinoma cell line, qHTS therapeutic library screen (AID 1346987); further: nearly all actives have a fitted effect of over 65% in size; on activity change, negative = cytotoxicity: series mostly up to about 44 µM
Method in brief: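 Steps: plate 500 KB-8-5-11 cells/well in DMEM + 10% FCS (colchicine removed); pin compounds in dose-response; incubate 72 h, 37 degree C, 5% CO2; add CellTiter-Glo, 5 min; read luminescence.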
Potency means the concentration at half of the fitted maximal effect.

Structure (SMILES) | outcome [1] | activity change, negative = cytotoxicity [2] | Potency [1] | Potency [2]
C[C@H]1CC[C@@]2(OC1)O[C@H]1CC3[C@@H]4CC[C@@H]5C[C@@H](O[C@@H]6O[C@H](CO)[C@@H](O[C@@H]7O[C@H](CO[C@@H]8OC[C@@H](O)[C@H](O)[C@H]8O)[C@@H](O[C@@H]8O[C@H](CO)[C@H](O)[C@H](O)[C@H]8O)[C@H](O)[C@H]7O)[C@H](O)[C@H]6O)CC[C@]5(C)C4CC[C@]3(C)[C@H]1[C@@H]2C (some centres undefined) | inactive [at 9.29 µM] | 3.95% [at 9.29 µM] | – | –
CC#CCn1c(N2CCCC(N)C2)nc2c1c(=O)n(Cc1nc(C)c3ccccc3n1)c(=O)n2C (centres undefined) | – | – | inactive | inactive
CC(C)C[C@@H](N)C(=O)N[C@H]1C(=O)N[C@@H](CC(N)=O)C(=O)N[C@H]2C(=O)N[C@H]3C(=O)N[C@H](C(=O)N[C@H](C(=O)O)c4cc(O)cc(O)c4-c4cc3ccc4O)[C@H](O)c3ccc(c(Cl)c3)Oc3cc2cc(c3O[C@@H]2O[C@H](CO)[C@@H](O)[C@H](O)[C@H]2O[C@H]2C[C@](C)(N)[C@H](O)[C@H](C)O2)Oc2ccc(cc2Cl)[C@H]1O | – | – | inactive | inactive
CO[C@@H]1[C@H](O)CCC2(CO2)[C@H]1[C@@]1(C)O[C@@H]1CC=C(C)C (some centres undefined) | – | – | inactive | inactive
CC(=O)O[C@@H]1CC[C@@]2(C)C(CC[C@]3(C)C2[C@H](O)C=C2[C@H]4[C@@H](C)[C@H](C)CC[C@]4(C)CC[C@]23C)[C@@]1(C)C(=O)O (some centres undefined) | – | – | inactive | inactive
COc1cc(C(C)=O)c(OC)c2c1OC(C)(C)C=C2 | – | – | inactive | inactive
CCC(C)C(=O)OC12C(OC(C)=O)C(C)C3(O)C(C=C(CO)CC4(O)C(=O)C(C)=CC43)C1C2(C)C (centres undefined) | – | – | inactive | inactive
COc1cc2ncc(-c3ccccc3)nc2cc1OC | – | – | 7.31 µM (active) | 8.2 µM (active)
Nc1nc(OCc2cc(Br)cs2)c2[nH]cnc2n1 | – | – | inactive | inactive
Fc1ccc(-c2nc(-c3ccccc3F)[nH]c2-c2ccncc2)cc1 | – | – | inactive | inactive
C=CC(=O)N1CCC(Oc2cc3c(Nc4ccc(Cl)c(Cl)c4F)ncnc3cc2OC)CC1 | – | – | 13 µM (active) | 11.6 µM (active)
CN(C)c1cccc(Oc2cnc(Nc3cccc(O)c3)nc2)c1 | – | – | inactive | inactive
C=C1C(=O)O[C@@H]2[C@H]1CC[C@H](C)[C@]1(CCC(=O)O1)C2(C)O (some centres undefined) | – | – | inactive | inactive
COc1ccc(C2=NC(c3ccc(Cl)cc3)C(c3ccc(Cl)cc3)N2C(=O)N2CCNC(=O)C2)c(OC(C)C)c1 (centres undefined) | – | – | inactive | inactive
O=C1NC(=O)C(c2cnc3ccccn23)=C1c1cn2c3c(cc(F)cc13)CN(C(=O)N1CCCCC1)CC2 | – | – | 5.8 µM (active) | 16.4 µM (active)
C=C1CC[C@@H]2[C@](C)(CO)[C@H](O)CC[C@@]2(C)[C@@H]1C/C=C1/C(=O)OCC1OC(=O)/C(=C/CO)C(O)C[C@@H]1C(=C)CC[C@@H]2[C@](C)(CO)[C@H](O)CC[C@]21C (some centres undefined) | – | – | inactive | inactive
C=C1C(=O)OC[C@@H]1C/C=C(\C)CC1CC(C)C(=O)O1 (some centres undefined) | – | – | inactive | inactive
O=C(c1cc(Cc2n[nH]c(=O)c3ccccc23)ccc1F)N1CCCNCC1 | – | – | inactive | inactive
C=CC(=O)Nc1cccc(Nc2nc(Nc3ccc(OCCOC)cc3)ncc2F)c1 | – | – | 11.6 µM (active) | 7.31 µM (active)
COc1cc(O)cc(/C=C/c2cccc(O)c2)c1 | – | – | inactive | inactive
Cn1ncnc1[C@@H]1c2n[nH]c(=O)c3cc(F)cc(c23)N[C@H]1c1ccc(F)cc1 | – | – | inactive | inactive
C=C1C(=O)O[C@@H]2[C@H]1CCC(C)=C(CCC(=O)O)[C@@]2(C)O | – | – | inactive | inactive
COc1cc(O)c2c(c1)/C=C/C[C@H](O)[C@H](O)C(=O)/C=C\C[C@H](C)OC2=O | – | – | 6.51 µM (active) | 9.2 µM (active) and 8.2 µM (active)
COc1ccc(-c2ccc3c(N4CCOCC4C)nc(N4CCOCC4C)nc3n2)cc1CO (centres undefined) | – | – | 0.0731 µM (active) | 0.0731 µM (active)
C=C(C)C1=C[C@@]2(C)C(=CC1=O)CC[C@@H](O)[C@@H]2C | – | – | inactive | inactive
C=C(C)C1CCC2(C(=O)O)CCC3(C)C(CCC4C5(C)C(C=O)C(O)C(C)(C)C5CCC43C)C12 (centres undefined) | – | – | inactive | inactive
CCN1CCC[C@@H]1CNC(=O)c1ccc2c(c1)NC(=O)c1cccc(C)c1S2 | – | – | inactive | inactive
